Test results as given in the supplement of paper PMC8728848.
The sample as a whole holds a higher share of the strongest signals than the screen did.

B1: Siglec 6 (Homo sapiens), O43699 (protein)
chain: MLPLLLPLLWAGALAQERRFQLEGPESLTVQEGLCVLVPCRLPTTLPASYYGYGYWFLEGADVPVATNDPDEEVQEETRGRFHLLWDPRRKNCSLSIRDARRRDNAAYFFRLKSKWMKYGYTSSKLSVRVMALTHRPNISIPGTLESGHPSNLTCSVPWVCEQGTPPIFSWMSAAPTSLGPRTTQSSVLTITPRPQDHSTNLTCQVTFPGAGVTMERTIQLNVSYAPQKVAISIFQGNSAAFKILQNTSSLPVLEGQALRLLCDADGNPPAHLSWFQGFPALNATPISNTGVLELPQVGSAEEGDFTCRAQHPLGSLQISLSLFVHWKPEGRAGGVLGAVWGASITTLVFLCVCFIFRVKTRRKKAAQPVQNTDDVNPVMVSGSRGHQHQFQTGIVSDHPAEAGPISEDEQELHYAVLHFHKVQPQEPKVTDTEYSEIKIHK
B2: 7WC (Trifolium repens) (protein)
chain: MGTITSYAVVFDAGSTGSRVHVYHFDQNLDLLHIGKDVEFYNKIQPGLSAYADNPEQAAKSLIPLLEQAENVVPEDFHSKTPIRLGATAGLRLLDGDASERILQAVRDMLNNKSTFNVQPDAVSIIDGTQEGSYLWVTINYVLGNLGKRFTNTVGVIDLGGGSVQMAYAVSKKTARNAPKVTDGEDPYIKKIVLKGKPYDLYVHSYLHFGREASRAEILKVTHGSASPCILAGFDGIYTYSGEEFKASAPTSGANFDKCKKIIQKALKLDYPCPYQNCTFGGIWNGGGGSGQKKLFAASSFFYLPQDVGMVDPNKSNLKLRPVDLENKAKIVCTLNVEDVKSAYPLLEKFNIVPYACMDLIYQYELLVDGFGLDPLQEITAGEKIEYQEALVDAAWALGNAVEAVLLLPKFERLMYFVVEHHHHHH

What was measured:
Experiment in all cases: glycan array binding signal (z-score within array); higher = stronger binding
Settings in all cases: glycan notation: IUPAC condensed, linker removed
[1] = target: Fuc(a1-2)Gal(b1-4)[Fuc(a1-3)]GlcNAc
Outline: (§1)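 The binding signal is a Z-score computed within each array. Data were drawn from 3228 arrays in the Consortium for Functional Glycomics database, restricted to those with a known protein sequence. Scores were averaged over arrays of the same protein sequence at different concentrations or buffers, and over linkers, and negative values can be taken as non-binding.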

[2] = target: Fuc(a1-2)[Gal(a1-4)]Gal(b1-4)GalNAc
Outline: as §1

Gal(a1-2)Gal = target: Gal(a1-2)Gal
Outline: as §1

Gal(a1-3)Gal(b1-3)GlcNAc = target: Gal(a1-3)Gal(b1-3)GlcNAc
Outline: as §1

Gal(a1-4)GlcNAc = target: Gal(a1-4)GlcNAc
Outline: as §1

[3] = target: Gal(b1-3)[Neu5Ac(a2-6)]GlcNAc
Outline: as §1

[4] = target: Gal(b1-4)GlcNAc(b1-2)Man(a1-3)[Gal(b1-4)GlcNAc(b1-2)Man(a1-6)]Man(b1-4)GlcNAc(b1-4)GlcNAc
Outline: as §1

[5] = target: Gal(b1-4)GlcNAc(b1-6)[Gal(b1-3)]GalNAc
Outline: as §1

Gal3S(b1-4)GlcNAc6S = target: Gal3S(b1-4)GlcNAc6S
Outline: as §1

Gal3S6S(b1-4)GlcNAc = target: Gal3S6S(b1-4)GlcNAc
Outline: as §1

Gal3S6S(b1-4)GlcNAc6S = target: Gal3S6S(b1-4)GlcNAc6S
Outline: as §1

Gal4S6S(b1-4)GlcNAc = target: Gal4S6S(b1-4)GlcNAc
Outline: as §1

Gal6S(b1-4)Glc = target: Gal6S(b1-4)Glc
Outline: as §1

[6] = target: Man(a1-2)Man(a1-3)[Man(a1-6)]Man(a1-6)[Man(a1-2)Man(a1-3)]Man(b1-4)GlcNAc(b1-4)GlcNAc
Outline: as §1

[7] = target: Neu5Ac(a2-3)Gal(b1-3)[Fuc(a1-4)]GlcNAc
Outline: as §1

Neu5Ac(a2-3)Gal(b1-4)Glc = target: Neu5Ac(a2-3)Gal(b1-4)Glc
Outline: as §1

[8] = target: Neu5Ac(a2-6)Gal(b1-4)GlcNAc(b1-3)Gal(b1-4)GlcNAc
Outline: as §1

[9] = target: Neu5Ac(a2-8)Neu5Ac(a2-3)Gal(b1-4)Glc
Outline: as §1

[10] = target: Neu5Ac9Ac(a2-6)Gal(b1-4)GlcNAc
Outline: as §1

[11] = target: Neu5Gc(a2-3)Gal(b1-3)GlcNAc
Outline: as §1

[12] = target: Fuc(a1-2)Gal(b1-4)[Fuc(a1-3)]GalNAc(b1-3)Gal(b1-4)[Fuc(a1-3)]GlcNAc
Outline: as §1

Gal(a1-3)Gal(b1-3)Glc = target: Gal(a1-3)Gal(b1-3)Glc
Outline: as §1

[13] = target: Gal(b1-3)[Neu5Ac(a2-6)]GalNAc
Outline: as §1

[14] = target: Gal(b1-4)GlcNAc(b1-3)Gal(b1-4)Glc
Outline: as §1

Gal4S(b1-4)GlcNAc = target: Gal4S(b1-4)GlcNAc
Outline: as §1

Glc(a1-4)Glc = target: Glc(a1-4)Glc
Outline: as §1

[15] = target: GlcNAc(b1-3)Gal(b1-4)GlcNAc(b1-3)Gal(b1-4)GlcNAc
Outline: as §1

[16] = target: GlcNAc(b1-3)[GlcNAc(b1-6)]GlcNAc
Outline: as §1

[17] = target: Man(a1-2)Man(a1-2)Man(a1-6)[Man(a1-3)]Man
Outline: as §1

Man(a1-2)Man(a1-3)Man = target: Man(a1-2)Man(a1-3)Man
Outline: as §1

[18] = target: Neu5Ac(a2-3)Gal(b1-3)[Fuc(a1-4)]GlcNAc(b1-3)Gal(b1-4)[Fuc(a1-3)]GlcNAc
Outline: as §1

[19] = target: Neu5Ac(a2-3)Gal(b1-4)GlcNAc6S
Outline: as §1

[20] = target: Neu5Ac(a2-3)Gal(b1-4)[Fuc(a1-3)]GlcNAc(b1-3)Gal(b1-4)[Fuc(a1-3)]GlcNAc(b1-3)Gal(b1-4)[Fuc(a1-3)]GlcNAc
Outline: as §1

Neu5Ac(a2-6)GalNAc = target: Neu5Ac(a2-6)GalNAc
Outline: as §1

Row | Binder | glycan array binding signal (z-score) [1] | glycan array binding signal (z-score) [2] | glycan array binding signal (z-score) (Gal(a1-2)Gal) | glycan array binding signal (z-score) (Gal(a1-3)Gal(b1-3)GlcNAc) | glycan array binding signal (z-score) (Gal(a1-4)GlcNAc) | glycan array binding signal (z-score) [3] | glycan array binding signal (z-score) [4] | glycan array binding signal (z-score) [5] | glycan array binding signal (z-score) (Gal3S(b1-4)GlcNAc6S) | glycan array binding signal (z-score) (Gal3S6S(b1-4)GlcNAc) | glycan array binding signal (z-score) (Gal3S6S(b1-4)GlcNAc6S) | glycan array binding signal (z-score) (Gal4S6S(b1-4)GlcNAc) | glycan array binding signal (z-score) (Gal6S(b1-4)Glc) | glycan array binding signal (z-score) [6] | glycan array binding signal (z-score) [7] | glycan array binding signal (z-score) (Neu5Ac(a2-3)Gal(b1-4)Glc) | glycan array binding signal (z-score) [8] | glycan array binding signal (z-score) [9] | glycan array binding signal (z-score) [10] | glycan array binding signal (z-score) [11] | glycan array binding signal (z-score) [12] | glycan array binding signal (z-score) (Gal(a1-3)Gal(b1-3)Glc) | glycan array binding signal (z-score) [13] | glycan array binding signal (z-score) [14] | glycan array binding signal (z-score) (Gal4S(b1-4)GlcNAc) | glycan array binding signal (z-score) (Glc(a1-4)Glc) | glycan array binding signal (z-score) [15] | glycan array binding signal (z-score) [16] | glycan array binding signal (z-score) [17] | glycan array binding signal (z-score) (Man(a1-2)Man(a1-3)Man) | glycan array binding signal (z-score) [18] | glycan array binding signal (z-score) [19] | glycan array binding signal (z-score) [20] | glycan array binding signal (z-score) (Neu5Ac(a2-6)GalNAc)
1 | B1 | -0.259 | 1.21 | -0.328 | -0.366 | -0.074 | -0.381 | -0.29 | -0.521 | 3.66 | 5.12 | 6.44 | 3 | 0.086 | -0.209 | -0.566 | -0.332 | -0.476 | -0.16 | -0.211 | -0.386 | – | – | – | – | – | – | – | – | – | – | – | – | – | –
2 | B2 | -0.391 | – | – | – | – | – | – | – | – | – | – | – | – | – | – | – | – | – | -0.491 | – | -0.347 | -0.298 | -0.464 | -0.215 | -0.335 | 2.65 | -0.327 | 0.685 | 9.79 | -0.261 | 4.17 | -0.474 | 2.57 | -0.153
